Consider 9 compounds from PubChem BioAssay (NCI).

Common to all, as to experiment: NCI-60 one-dose screen, 48 h (100 = growth as untreated, 0 = no growth, -100 = all killed)
The subject of one assay is HCT-15 colon. To be noted: 10 µM unless noted.
For a further assay, the system named is HT29 colon. The following applies: 10 µM unless noted.
The subject of another assay is SNB-75 CNS. To be noted: 10 µM unless noted.
The test system of a further assay is SNB-19 CNS. To be noted: 10 µM unless noted.
For a further assay, the system named is U251 CNS. The following applies: 10 µM unless noted.
The subject of another assay is PC-3 prostate. To be noted: 10 µM unless noted.
Another assay deals with SK-MEL-5 melanoma. To be noted: 10 µM unless noted.
A further assay deals with UACC-62 melanoma. The following applies: 10 µM unless noted.
The next assay relates to LOX IMVI melanoma. The following applies: 10 µM.
For another assay, the system named is SK-MEL-28 melanoma. To be noted: 10 µM unless noted.
The test system of the next assay is SK-MEL-2 melanoma. To be noted: 10 µM unless noted.
In another assay the test system is EKVX NSCLC. The following applies: 10 µM unless noted.
A further assay deals with SN12C renal. To be noted: 10 µM unless noted.
A further assay has as its system UO-31 renal. The following applies: 10 µM unless noted.
The subject of another assay is TK-10 renal. The following applies: 10 µM unless noted.
Another assay has as its system ACHN renal. To be noted: 10 µM unless noted.
The subject of a further assay is CAKI-1 renal. The following applies: 10 µM unless noted.
A further assay relates to A498 renal. The following applies: 10 µM unless noted.
The next assay has as its system CCRF-CEM leukemia. The following applies: 10 µM unless noted.
The next assay concerns MOLT-4 leukemia. The following applies: 10 µM unless noted.

The panel holds about 83,000 compounds, 20% with a hit somewhere; the sample as a whole holds those more often.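 In brief: 96-well plates, 48 h treatment, single concentration, percent growth endpoint.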 Unmarked numbers belong to inactive results. Active and inactive are the calls of the source. Rule for the calls: active = growth percent below 10; inactive = the rest.

As to `Cc1ccc(C)c(CN(C)C)c1O`, the growth is 121% in the assay on HCT-15 colon; 115% in the assay on HT29 colon; 84.2% with SNB-75 CNS; 122% in the assay on SNB-19 CNS; 99.6% in the assay with U251 CNS; 102% with PC-3 prostate. The growth was 107% with SK-MEL-5 melanoma; 117% with UACC-62 melanoma; 98.9% with LOX IMVI melanoma; 102% in the assay with SK-MEL-28 melanoma; 143% in the assay with SK-MEL-2 melanoma; 98.1% in the assay on EKVX NSCLC. Also, the growth with SN12C renal was 115%; in the assay with UO-31 renal it was 90.1%; in the assay with TK-10 renal it was 105%; in the assay on ACHN renal it was 114%; in the assay on CAKI-1 renal, 114%; with A498 renal it was 94.2%. Besides, the figures for the growth in the assay with CCRF-CEM leukemia and in the assay on MOLT-4 leukemia were 135% and 124%, respectively.

Take `O=c1n(CC2CO2)c(=O)n(CC2CO2)n1CC1CO1` (stereo not given): the growth was 60.5% with HCT-15 colon; 69.5% in the assay with HT29 colon; 79.5% in the assay on SNB-75 CNS; 62.4% in the assay with SNB-19 CNS; 54.3% in the assay on U251 CNS; 70% with PC-3 prostate. Also, the growth with SK-MEL-5 melanoma is 67.1%; in the assay with UACC-62 melanoma, 54.1%; in the assay with LOX IMVI melanoma, 52.1%; with SK-MEL-28 melanoma, 93%; in the assay with SK-MEL-2 melanoma it was 41.1%; in the assay on EKVX NSCLC, 97.4%. The growth with SN12C renal is 69.7%; with UO-31 renal it was 51%; in the assay on TK-10 renal, 74.2%; in the assay with ACHN renal, 22.3%; in the assay on CAKI-1 renal, 28.6%; in the assay on A498 renal, 85.2%. Moreover, the figures for the growth with CCRF-CEM leukemia and in the assay with MOLT-4 leukemia were 37.5% and 19.2%, respectively.

On to `COC1OC(CO)C(OC)C(O)C1O` (stereo not given), for which the growth with HCT-15 colon was 100%; with HT29 colon, 110%; in the assay on SNB-75 CNS, 103%; in the assay with SNB-19 CNS it was 105%; in the assay with U251 CNS it was 99.6%; in the assay on PC-3 prostate, 103%. For the same compound, the growth in the assay on SK-MEL-5 melanoma was 103%; in the assay on UACC-62 melanoma it was 96.2%; in the assay on LOX IMVI melanoma, 95.6%; with SK-MEL-28 melanoma it was 95.9%; in the assay with SK-MEL-2 melanoma it was 111%; in the assay on EKVX NSCLC, 103%. The growth in the assay with SN12C renal is 104%; in the assay with UO-31 renal, 92.5%; in the assay on TK-10 renal, 110%; in the assay with ACHN renal, 104%; in the assay with CAKI-1 renal it was 105%; in the assay on A498 renal, 92.7%. Besides, the growth was 102% in the assay with CCRF-CEM leukemia and 98.6% in the assay with MOLT-4 leukemia.

For `Nc1cc2ccccc2c(O)c1O`, the growth in the assay with HCT-15 colon was 16%; with HT29 colon it was 95.8%; in the assay on SNB-75 CNS, 90.4%; in the assay on SNB-19 CNS it was 90.2%; in the assay on U251 CNS, 40.2%; with PC-3 prostate it was 43.7%. Also, the growth with SK-MEL-5 melanoma was 74.7%; in the assay on UACC-62 melanoma, 90.9%; in the assay with LOX IMVI melanoma, -52.6% (active); in the assay with SK-MEL-28 melanoma, 110%; in the assay on SK-MEL-2 melanoma it was 85.3%; with EKVX NSCLC, 83.4%. Also, the growth with SN12C renal is -22.3% (active); with UO-31 renal it was 55.2%; in the assay on TK-10 renal, 114%; in the assay with ACHN renal, 9.52% (active); with CAKI-1 renal, 84.5%; in the assay on A498 renal, 97.2%. The results for the growth in the assay on CCRF-CEM leukemia and with MOLT-4 leukemia were 19.6% and -6.45% (active), respectively.

For the compound `CCOC(=O)C(COS(C)(=O)=O)(COS(C)(=O)=O)C(=O)OCC`, the growth with HCT-15 colon was 107%; in the assay on HT29 colon, 108%; with SNB-75 CNS it was 99.4%; in the assay on SNB-19 CNS it was 106%; with U251 CNS, 101%; in the assay with PC-3 prostate, 98.5%. Besides, the growth was 109% in the assay with SK-MEL-5 melanoma; 103% in the assay on UACC-62 melanoma; 98.3% in the assay with LOX IMVI melanoma; 105% with SK-MEL-28 melanoma; 114% with SK-MEL-2 melanoma; 102% in the assay on EKVX NSCLC. Also, the growth is 104% with SN12C renal; 95.7% with UO-31 renal; 111% with TK-10 renal; 103% in the assay on ACHN renal; 100% in the assay with CAKI-1 renal; 97.5% in the assay on A498 renal. For the same compound, the values for the growth with CCRF-CEM leukemia and in the assay on MOLT-4 leukemia were 105% and 96.3%, respectively.

On to `Cc1ccc(N2C(=O)c3cccc4c(N)c(S(=O)(=O)O)cc(c34)C2=O)cc1`, for which the growth in the assay on HCT-15 colon is 105%; in the assay with HT29 colon it was 124%; with SNB-75 CNS, 111%; in the assay on SNB-19 CNS it was 112%; with U251 CNS, 96.7%; in the assay with PC-3 prostate, 90%. Moreover, the growth is 102% in the assay on SK-MEL-5 melanoma; 97.4% with UACC-62 melanoma; 95% with LOX IMVI melanoma; 124% in the assay with SK-MEL-28 melanoma; 82.3% in the assay on SK-MEL-2 melanoma; 113% with EKVX NSCLC. For the same compound, the growth with SN12C renal was 105%; in the assay with UO-31 renal it was 77.3%; in the assay with TK-10 renal, 124%; in the assay on ACHN renal, 102%; with CAKI-1 renal, 108%; in the assay with A498 renal, 136%. For the same compound, the growth in the assay on CCRF-CEM leukemia was 100%; with MOLT-4 leukemia, 115%.

As for `O=C(c1cccc(C(=O)c2ccc3c4c(cccc24)C(=O)N(c2ccccc2)C3=O)c1)c1ccc2c3c(cccc13)C(=O)N(c1ccccc1)C2=O`, the growth in the assay with HCT-15 colon was 101%; in the assay with HT29 colon, 106%; with SNB-75 CNS, 93.4%; with SNB-19 CNS it was 111%; in the assay on U251 CNS it was 89.3%; in the assay with PC-3 prostate it was 82.3%. Also, the growth is 84.4% in the assay with SK-MEL-5 melanoma; 84.7% with UACC-62 melanoma; 91.2% in the assay with LOX IMVI melanoma; 109% in the assay on SK-MEL-28 melanoma; 111% with SK-MEL-2 melanoma; 104% in the assay with EKVX NSCLC. The growth in the assay with SN12C renal was 92.4%; in the assay with UO-31 renal, 89.8%; in the assay with TK-10 renal, 115%; in the assay with ACHN renal, 102%; in the assay on CAKI-1 renal, 100%; in the assay with A498 renal, 86.7%. Further, the growth in the assay on CCRF-CEM leukemia is 89.9%; in the assay with MOLT-4 leukemia it was 90.9%.

Consider `O=C1NC(=O)/C(=C\c2ccncc2)N1`, for which the growth in the assay on HCT-15 colon is 98.7%; with HT29 colon, 99.7%; in the assay with SNB-75 CNS, 92%; in the assay with SNB-19 CNS, 101%; with U251 CNS, 100%; in the assay with PC-3 prostate, 96.3%. The growth with SK-MEL-5 melanoma is 97.2%; with UACC-62 melanoma it was 95.8%; with LOX IMVI melanoma it was 100%; in the assay with SK-MEL-28 melanoma it was 101%; in the assay with SK-MEL-2 melanoma, 104%; in the assay on EKVX NSCLC, 95.5%. The growth with SN12C renal was 95.9%; with UO-31 renal it was 95.5%; in the assay on TK-10 renal it was 105%; in the assay with ACHN renal, 97.9%; in the assay on CAKI-1 renal, 100%; in the assay with A498 renal it was 94.1%. For the same compound, the growth in the assay with CCRF-CEM leukemia is 105%; in the assay with MOLT-4 leukemia, 111%.

Take `CCc1ccccc1C(=O)N(CC)CC`: the growth is 103% with HCT-15 colon; 106% in the assay on HT29 colon; 90.6% in the assay with SNB-75 CNS; 105% in the assay on SNB-19 CNS; 103% in the assay with U251 CNS; 102% with PC-3 prostate. Also, the growth with SK-MEL-5 melanoma is 104%; in the assay with UACC-62 melanoma, 99.5%; in the assay with LOX IMVI melanoma, 99.2%; in the assay on SK-MEL-28 melanoma, 102%; with SK-MEL-2 melanoma, 123%; with EKVX NSCLC, 96.6%. Moreover, the growth is 105% with SN12C renal; 91.1% in the assay with UO-31 renal; 106% in the assay on TK-10 renal; 104% in the assay on ACHN renal; 99.7% in the assay with CAKI-1 renal; 86.1% in the assay with A498 renal. Also, the growth with CCRF-CEM leukemia was 97.5%; in the assay on MOLT-4 leukemia it was 96.4%.
